# Legend:
# Assay in all cases: PBM binding z-score (relative to random genomic background probes); higher = stronger binding; sequences stand for … in GC…GCGATTGACAGCGTAGAATGAAGG
# [1] = tested on: FXR:RXRa (NR concentration 270 nM, RXRa partner concentration 90 nM)
# Summary of the method: (§1)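 Each nuclear receptor dimer, without ligand, was incubated for 1 h on custom Agilent 4×180K protein-binding microarrays. Binding was detected with antibodies against each partner (one per run), and scanned fluorescence was regression-normalized. The binding z-scores are referenced to random human genomic background probes.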
# [2] = tested on: LXRa:RXRa (NR concentration 270 nM, RXRa partner concentration 90 nM)
# Summary of the method: as §1
# [3] = tested on: LXRa homodimer (NR concentration 270 nM)
# Summary of the method: as §1
# [4] = tested on: LXRb:RXRa (NR concentration 270 nM, RXRa partner concentration 90 nM)
# Summary of the method: as §1
# [5] = tested on: LXRb homodimer (NR concentration 270 nM)
# Summary of the method: as §1
# [6] = tested on: PPARa:RXRa (NR concentration 270 nM, RXRa partner concentration 90 nM)
# Summary of the method: as §1
# [7] = tested on: PPARg:RXRa (NR concentration 180 nM, RXRa partner concentration 90 nM)
# Summary of the method: as §1
# [8] = tested on: PPARg:RXRa 270nM:90nM, anti-RXR (NR concentration 270 nM, RXRa partner concentration 90 nM)
# Summary of the method: as §1
# [9] = tested on: PPARg:RXRa 30nM:10nM, anti-RXR (NR concentration 30 nM, RXRa partner concentration 10 nM)
# Summary of the method: as §1
# [10] = tested on: PPARg:RXRa 90nM:30nM, anti-RXR (NR concentration 90 nM, RXRa partner concentration 30 nM)
# Summary of the method: as §1
# [11] = tested on: PPARg:RXRa DBDmut IVT, anti-RXR (DBD mutation: RXRa K156A/R161A, NR concentration 270 nM, RXRa partner concentration 90 nM)
# Summary of the method: as §1
# [12] = tested on: PPARg:RXRa IVT, anti-PPARg (NR concentration 270 nM, RXRa partner concentration 90 nM)
# Summary of the method: as §1
# [13] = tested on: PPARg DBDmut:RXRa IVT, anti-PPARg (DBD mutation: PPARg1 K132A/R137A, NR concentration 270 nM, RXRa partner concentration 90 nM)
# Summary of the method: as §1
# [14] = tested on: PPARg DBDmut IVT, anti-PPARg (DBD mutation: PPARg1 K132A/R137A, NR concentration 270 nM)
# Summary of the method: as §1
# [15] = tested on: PPARg homodimer (NR concentration 180 nM)
# Summary of the method: as §1
# [16] = tested on: PXR:RXRa (NR concentration 270 nM, RXRa partner concentration 90 nM)
# Summary of the method: as §1
# [17] = tested on: PXR homodimer (NR concentration 270 nM)
# Summary of the method: as §1
# [18] = tested on: RARa:RXR (NR concentration 270 nM, RXRa partner concentration 90 nM)
# Summary of the method: as §1
# [19] = tested on: RARa homodimer (NR concentration 270 nM)
# Summary of the method: as §1
# [20] = tested on: RARb:RXRa (NR concentration 270 nM, RXRa partner concentration 90 nM)
# Summary of the method: as §1
Sequence,PBM binding z-score [1],PBM binding z-score [2],PBM binding z-score [3],PBM binding z-score [4],PBM binding z-score [5],PBM binding z-score [6],PBM binding z-score [7],PBM binding z-score [8],PBM binding z-score [9],PBM binding z-score [10],PBM binding z-score [11],PBM binding z-score [12],PBM binding z-score [13],PBM binding z-score [14],PBM binding z-score [15],PBM binding z-score [16],PBM binding z-score [17],PBM binding z-score [18],PBM binding z-score [19],PBM binding z-score [20]
CAGCCTAGGCCAGGGCCAGTATAGGAGGAACGTT,-0.702,-1.16,-0.761,-1.14,-1.72,-0.754,0.0393,-1.36,-0.853,-1.1,-0.58,-0.938,-1.07,-1.68,-1.39,-1.04,-0.58,-0.83,-0.971,-0.0787
GCATATAGGTAATACAAGGTGAACGTCCGATTGT,0.337,1.82,0.257,0.685,-0.32,1.55,1.47,1.12,0.658,0.861,4.57,3.63,0.578,0.846,0.673,0.252,0.124,1.37,0.675,0.51
CCTACTGGGCCAAGGGCATTGATCAGTCAAAGCA,-0.551,-0.572,-0.484,-0.601,-1.35,1.1,2.48,3.44,1,2.55,2.73,3.65,-0.869,-1.53,0.181,-0.452,-0.173,-0.637,-1.18,0.896
TGTCTAAGTTCAAAGGTAACGTAAGTATCCACAC,4.9,5.21,1.95,3.38,1.12,4.85,4.52,5.15,2.77,4.68,-0.293,1.97,0.709,1.14,1.56,5.3,3.65,4.93,0.919,3.93
CCGACTGGGGCACAGGTTACCATACTCAGTACGA,0.0382,0.072,-0.0129,0.247,-0.88,2.71,6.11,5.67,4.13,6.28,3.76,4.97,-0.354,-0.501,1.14,0.174,-0.362,0.462,0.15,1.07
CCTAGTTGGTCAGCAGGTCACACACCGGATATGA,1.89,1.8,1.16,2,0.372,2.85,2.27,2.51,0.854,1.83,1.7,2.95,-0.32,0.126,2.23,2.42,0.562,3.23,1.34,2.75
TCTCGGAGGACACGAAGTTCAGAGCTTTCCAGAG,0.621,0.0816,-0.00666,0.0852,-0.97,0.472,-0.146,1.2,2.18,1.76,1.43,-0.00253,-0.707,-1.05,-0.195,1.39,2.87,0.555,-0.518,2.36
TCTTGAAGATCAACAGGAGGTTAAGAAAGATCGA,0.539,1.27,0.226,1.15,-0.64,1.41,-0.0399,1.64,2.92,2.51,1.18,0.0291,0.0497,0.387,0.165,0.962,-0.127,1.25,0.0716,0.816
GGAACGAGGGCAAGTTGACAGCAGAGTTTGATGG,0.854,0.43,-0.472,0.324,-0.45,1.69,1.15,1.35,0.346,0.686,4.05,3,-0.195,-0.654,0.481,0.693,0.641,0.4,-0.316,2.51
TCTGCTAGGTCAGTTGGTCATCTAACGAGCTGCC,1.16,0.727,-0.519,0.51,0.317,1.66,0.954,2.16,1.52,2.1,2.75,3.27,0.685,0.261,0.396,0.316,-0.767,0.721,-0.587,3.47
GGAACGAGGGCAGTCGAGTTGATAGCATGGCGAT,0.203,-0.214,-0.72,-0.752,-1.02,0.405,0.453,-0.213,-0.485,-0.457,2.24,1.29,-0.319,-0.59,-0.872,1.83,-0.252,-0.0532,-0.989,1.77
TCGAGTAGGTTAGTCGGGGCAGTCAGCCAACATA,0.0181,-0.31,-0.676,0.0169,-0.869,0.556,-0.388,0.946,0.987,0.955,2.19,1.95,-0.923,-0.0532,-0.451,-0.323,-0.507,0.0728,-0.469,0.59
GCTAGCAGGCCATTAGGGTCACTCAATGACGGGC,1.78,1.35,-0.158,1.47,-0.982,2.54,1.2,1.3,-0.267,0.446,1.02,1.61,-0.521,-1.36,0.4,2.86,1.38,2.85,-0.0554,2.42
TCTAGTTGGTCACGGAGGTTACACACGACGGGTA,1.01,1.19,0.54,1.12,0.211,1.96,1.7,2.35,3.22,2.73,2.33,2.95,0.625,0.671,1.64,1.53,0.58,1.77,0.623,2.42
GATACAGGGTCAAGGCTAGAGTACGCGTATTGAT,6.01,4.13,0.107,3.78,0.158,5.61,5.73,5.61,2.19,4.21,3.54,3.94,1.02,0.742,1.69,3.72,0.503,4.37,0.567,4.43
TCTCGGAGGACAGGAAGGTCAGAGCTTTCCAGAG,0.736,1.07,0.00105,0.899,-0.565,1.87,-0.0448,1.49,2.39,1.78,1.52,0.389,-1.38,-1.7,0.357,1.36,-0.0214,1.42,0.192,2.76
CAGCCTAGGTCAGGGCCACTATAGGAGGAACGTT,1.85,1.24,-0.48,0.816,-0.559,2.18,1.36,1.27,-0.111,0.592,1.2,1.84,-0.722,-1.19,0.834,0.356,-0.684,0.936,-0.384,3.44
CCTTACGGGTCACTGACACGTTATAGCATTTGGA,5.87,3.87,0.355,3.38,0.0224,5.4,4.48,4.55,1.45,3.25,3.57,3.64,1.42,0.499,1.94,3.1,0.171,3.98,0.948,3.99
TCATATAGGTAATACAGGCGAAAGTCGGCATCTA,0.743,0.759,0.19,0.501,-0.147,1.06,0.851,2.29,4.01,3.08,3.6,2.22,1.28,0.916,0.655,0.46,0.00877,0.48,0.962,0.247
ATCTTTAGGTAAAAGTTCAGTGAATCCCGAGGAT,0.829,1.33,1.14,0.973,1.01,4.03,6.36,7.35,6.09,7.91,0.803,3.1,1.38,1.31,1.01,2.07,1.47,1.56,0.328,2.51
CGTGCAAGGTCATAGGAGGTCAGTGAAGACAGAT,7.84,7.38,4.92,6.31,1.2,5.98,6.01,6.37,2.92,5.01,3.54,4.74,1.77,-0.0772,4.07,7.21,4.19,6.63,2,5.41

# From the supplement of paper PMC6555819
